# D1 potentiator = potentiators of human D1 dopamine receptor; HEK293 TREx D1 cells, calcium flux, dopamine EC20 potentiation; potentiation, % at 10 µM; hit rate 0.036% among 360,000; in the data active = potentiation above about 30%
# D1 ag = activates the human D1 dopamine receptor; hit rate 1% among 360,000; P21728; HEK293 T-REx D1 cells, calcium flux, agonist mode; activation, % at 2 µM; AID 504660
#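 Agonism was scored from calcium flux recorded over 180 s (1 read/s) after pintool compound addition, following a 10-cycle baseline. Cells were inducible force-coupled HEK293 TREx D1, plated overnight at 30 C and loaded with no-wash calcium dye.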
# TRHR enhancer = allosteric enhancers of human TRH receptor. P34981. TRHR cells, fluo-8 calcium fluorescence, EC20 TRH enhancement. enhancement, % at 2 µM. hit rate 0.66% among 360,000. AID 493056; in the data active = enhancement above about 30%
# Target sequence (P34981 whole entry, looked up): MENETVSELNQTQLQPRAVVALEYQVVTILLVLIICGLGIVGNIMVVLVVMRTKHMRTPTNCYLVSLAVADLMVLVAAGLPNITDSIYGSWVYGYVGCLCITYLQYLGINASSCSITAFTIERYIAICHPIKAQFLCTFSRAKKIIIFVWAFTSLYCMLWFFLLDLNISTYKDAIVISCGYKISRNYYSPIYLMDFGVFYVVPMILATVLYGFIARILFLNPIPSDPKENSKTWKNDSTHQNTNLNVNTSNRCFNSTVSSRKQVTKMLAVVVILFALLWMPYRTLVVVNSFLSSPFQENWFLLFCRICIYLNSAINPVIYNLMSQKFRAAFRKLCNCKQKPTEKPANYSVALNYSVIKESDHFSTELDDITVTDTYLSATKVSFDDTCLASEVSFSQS
#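 TRHR-expressing cells loaded with fluo-8 calcium dye were read kinetically (ex 480/em 530) during compound addition, then stimulated with an EC20 of TRH (10 nM final). Enhancement of the Gq-mediated intracellular calcium response was scored.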
# D1 antagonist = blocks dopamine activation of the human D1 receptor; P21728; HEK293 TREx D1 cells, calcium flux, dopamine EC80; hits give low values; activity change, negative = inhibition, % at 10 µM; hit rate 3.2% among 360,000; in the data active = activity change below about -30%
#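 Cells carrying a force-coupled, tetracycline-inducible human D1 receptor report calcium flux. Each well gets a 10 s baseline, compound with 180 s monitoring, then an EC80 dopamine stimulus with a second 180 s kinetic read.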
# TRHR ag = activates the human TRH receptor; P34981; TRHR cells, calcium flux fluo-8, FDSS agonist mode; activation, % at 2 µM; hit rate 0.18% among 360,000
#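 Agonist-mode FDSS calcium read (Ex 480/Em 530, 1 s cycles) in 1536-well TRHR cells with fluo-8 dye, after 10-cycle baseline and 23 nL compound addition; TRH at EC20 (10 nM final) added afterwards for the enhancer phase.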
# A number is an active result; – = inactive; · = not tested or not shown; ! = not confirmed by another sample. An excerpt weighted towards active compounds, which were near 4.7% of everything screened. Rule as the data show it, unless noted: active = activation above about 30%; inactive = the rest.
SMILES,D1 potentiator,D1 ag,TRHR enhancer,D1 antagonist,TRHR ag
CSCCC(NS(=O)(=O)c1ccc2c(c1)oc(=O)n2C)C(=O)NCc1ccc(Cl)cc1 (stereo unspecified),–,–,–,–,–
CCOc1ccc(-c2nnc(SCC(=O)NCCC(C)C)nc2-c2ccc(OCC)c(OC)c2)cc1OC,–,–,–,–,–
CC(Sc1ncc(S(=O)(=O)c2ccc(C(C)C)cc2)c(N)n1)C(=O)Nc1ccccc1 (stereo unspecified),–,–,–,–,–
CC(=O)N1CCc2cc(S(=O)(=O)N3CCN(S(=O)(=O)c4c(F)cccc4F)CC3)ccc21,–,–,–,–,–
CCOc1cc(CNC2CCCC2)c(Cl)cc1OCC(=O)Nc1ccccc1,–,–,–,–,–
Cc1ccc(CNC(=O)Cc2c(C)c3cc4c(C)coc4cc3oc2=O)cc1,–,–,–,–,–
COc1cc(CNCCN2CCOCC2)ccc1OCC(=O)NC(C)(C)C,–,32.4,–,–,–
CCOC(=O)/C(C#N)=C\c1cc(C)n(-c2ccccc2)c1C,–,–,–,–,–
CCC1=NN2C(=N)/C(=C/c3ccc(OS(=O)(=O)c4ccccc4)c(OC)c3)C(=O)N=C2S1,–,–,–,–,–
CC(C)c1ccc(Nc2nc3c(S(=O)(=O)c4ccc(Br)cc4)nnn3c3ccsc23)cc1,–,–,–,–,–
CC(C)(C)c1ccc(C(=O)OC/C(O)=C(\C#N)c2nc3ccccc3s2)cc1,–,–,–,-75,–
CCN(CC)CCN1C(=O)C(=O)/C(=C(/O)c2ccc3c(c2)CC(C)O3)C1c1ccc(OC)cc1 (stereo unspecified),–,–,–,-30,–
CC(C)(C)c1cc(NC(=O)CSc2nnc(N)s2)n(-c2ccccc2)n1,–,–,–,-35.3,–
CCOCCCNC(=O)c1cnc2sc(N3CCCCCC3)nn2c1=O,–,–,–,-31,–
CCn1c(C(=O)Nc2c(C)cccc2C)cc2sc(Cl)cc21,–,–,–,-42.2,–
COc1ccc(C(=O)C2CCCN(Cc3sc(N4CCCC4)nc3Cl)C2)c(OC)c1 (stereo unspecified),–,–,–,-41,–
COC(=O)Cn1c(CN2CCC(Cc3ccccc3)CC2)nc2c1c(=O)n(C)c(=O)n2C,–,–,–,-36,–
O=C1c2cccc3cc([N+](=O)[O-])cc(c23)C(=O)N1CCN1CCCC1,–,–,–,–,–
Cc1cccc(C(=O)Nc2ccc3oc(-c4ccncc4)nc3c2)c1,–,–,–,–,–
CCc1ccc(-n2c3nc(=O)[nH]c(=O)c-3cc3c(C)nn(-c4ccccc4)c32)cc1,–,–,–,–,–
CC1Cn2cc(C(=O)Nc3cccc(C(F)(F)F)c3)c(=O)c3c(Cl)ccc(c32)O1 (stereo unspecified),–,–,–,–,–
Cc1cccc(-c2nsc(SCC(=O)N3CCCC3)n2)c1,–,–,–,-37,–
Cc1ccc(-n2nc(CO)c(C(=O)NCc3cccs3)n2)cc1C,–,–,–,–,–
Cn1nc(-c2ccc(C(=O)Nc3cccc(Cl)c3)cc2)c2ccccc2c1=O,–,–,–,-36.5,–
COc1ccc(N2CCN(S(=O)(=O)CCNC(=O)Cc3ccc(OC)c(OC)c3)CC2)cc1,–,–,–,–,–
SMILES,D1 potentiator,D1 ag,TRHR enhancer,D1 antagonist,TRHR ag
CCOC(=O)COc1ccc(-c2nnn(CC(=O)Nc3ccccc3)n2)cc1,–,–,–,–,–
Cc1cccc(CN2CCC(C(=O)Nc3cccc(-c4cccc(F)c4)c3)CC2)n1,–,–,–,–,–
c1ccc(COc2ccccc2CNC23CC4CC(CC(C4)C2)C3)cc1,–,49,–,–,–
CCOc1ccc(/C=N/NC(=O)c2nnn(-c3nonc3N)c2-c2cccs2)cc1,–,165,–,–,–
Cc1ccc(NS(=O)(=O)c2ccc(NC(=O)N3CCCC3)cc2)cc1C,–,–,–,–,–
CC1CCCN(CC(=O)N2c3ccccc3Sc3ccccc32)C1 (stereo unspecified),–,–,36,–,–
C=C(C)C1CC=C(C)/C(=N/Nc2ccccc2[N+](=O)[O-])C1 (stereo unspecified),–,–,–,–,–
CNC(=O)c1cccc(-n2c(C)nc3cccnc32)c1C,–,–,–,–,–
COc1ccc(C)cc1NC(=O)C1CCCN(c2ncnc3onc(C)c23)C1 (stereo unspecified),–,–,–,–,–
CCCCCCC(=O)N1C/C=C\C(c2ccc(OC)cc2)N(Cc2ccc(F)cc2)C(=O)[C@H]1Cc1ccccc1 (stereo partly specified),–,–,–,-35,–
COc1ccc(NC(=O)CC2C(=O)N(c3ccc(C)cc3)C(=O)N2CCc2ccccc2)cc1 (stereo unspecified),–,–,–,-37,–
CCOc1ccc(OCC)c(S(=O)(=O)N2CCOCC2)c1,–,–,32.7,–,–
Cc1n[nH]c(=S)n1/N=C/c1cccc(OCc2ccccc2)c1,–,–,–,–,–
Cc1nn(-c2ccccc2)c(Cl)c1/C=N/Nc1ccc(S(=O)(=O)Nc2ccccc2C(=O)O)cc1[N+](=O)[O-],–,–,–,-31.7,–
CC(C)(C)C1CCc2c(sc(NC(=O)C3CC=CCC3C(=O)O)c2C#N)C1 (stereo unspecified),–,–,–,-40,–
CCOC(=O)c1cccc(NC(=O)NC(C)c2c(-n3cccc3)sc3c2CCN(C)C3)c1 (stereo unspecified),–,36,–,–,–
CC(=O)Nc1ccc(Nc2c3c4c(cccc4n(C)c2=O)C(=O)c2ccccc2-3)cc1,–,–,–,–,–
NC(=O)C[n+]1cccc2ccccc21,–,45,–,–,–
CS(=O)(=O)N(CC(=O)NCC1CCCO1)c1cccc(Cl)c1 (stereo unspecified),–,–,–,–,–
COc1cccc(NC(=S)NC(=O)Cc2ccc(Cl)cc2)c1,–,68.4,–,–,–
O=C(NC1CCN(Cc2ccc(Cl)cc2Cl)CC1)c1ccccc1,–,–,–,-75.9,–
Oc1cncc(-c2cccnc2)c1,–,–,31,·,–
CCc1ccc(Nc2nnc(SCC(=O)N(C)C3CCS(=O)(=O)C3)s2)cc1 (stereo unspecified),–,–,–,-70,–
COc1ccccc1NC(=O)CSc1nnc(-c2ccc(C)cc2)o1,–,–,–,-82,–
COc1ccc(CNC(=O)c2cc3c(=O)n(Cc4cccnc4)ccc3nc2C)cc1,–,–,–,–,–
COc1ccc(CCNC(=O)C2CCC(C(C)(C)C)CC2)cc1OC (stereo unspecified),–,–,–,-63,–
COc1ccc(C)cc1-n1nnnc1SCC1CCCCO1 (stereo unspecified),–,–,–,-36,–
CCN(CC)S(=O)(=O)c1cccc(NC(=O)COC(=O)c2cccs2)c1,–,–,–,–,–

# Source: PubChem BioAssay
